Compounds without any hit were thinned out: in the full panel of roughly 83,000, 20% have a hit.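 Cells were grown in 96-well plates and exposed to the test compound at a single concentration for 48 hours; results are reported as percent growth, with values below 10 considered active.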 Unmarked numbers belong to inactive results. Activity calls are given as the source filed them.
tested on: SN12C renal; assay: NCI-60 one-dose screen, 48 h (100 = growth as untreated, 0 = no growth, -100 = all killed); details: 10 µM unless noted

Structure (SMILES)	growth
COc1ccc(C2SCC(=O)N2NC(=O)c2ccc(NC(=O)c3ccccn3)cc2)cc1OC (centres undefined)	97.3%
O=C(O)c1cn(C2CC2)c2cc(N3CCN(S(=O)(=O)c4ccc(Cl)c(Cl)c4)CC3)c(F)cc2c1=O	10.4%
COc1ccc(/C=C/C(=O)c2ccc(B(O)O)cc2)cc1O	86.7%
O=C(Nc1ccc(OCc2nnc(-c3ccc(Cl)cc3)o2)c(F)c1)Nc1ccc(Cl)c(Cl)c1	90.9%
COc1cc(/C=C2\C=C(c3ccc(F)cc3)N(Cc3ccccc3)C2=O)cc(OC)c1OC	65.7%
Cc1cc(C)c(NC(=O)c2sc3nc4c(cc3c2N)CN(Cc2ccccc2)CC4)c(C)c1	23.9%
COc1cccc(-c2nc3sccn3c2-c2ccnc(NCCCNS(=O)(=O)c3ccccc3)n2)c1	55%
COc1cc(NCCN=C(N)NC(N)=NC(C)C)c2ncccc2c1	74.8%
Cc1ccc(Nc2ncnc3c2sc2ncccc23)cc1	98.4%
COc1cccc(/C=C2\SC(N3CCN(c4ccccn4)CC3)=NC2=O)c1	102%
CCOC(=O)C1=C(CSC(=S)N(C2CCCCC2)C2CCCCC2)N(C)C(=O)NC1c1ccccc1 (centres undefined)	71.2%
CC(C)C[C@H](NC(=O)[C@@H](Cc1ccccc1)n1ccc(Nc2ccccc2)cc1=O)B(O)O	-25.1% (active)
COc1cccc(-c2nc3sccn3c2-c2ccnc(NCCCNS(=O)(=O)c3ccc(F)cc3)n2)c1	36.8%
O=S(=O)(NCCCNc1nccc(-c2c(-c3ccccc3)nc3sccn23)n1)c1ccc(F)cc1	44.1%
Nc1c(C(=O)Nc2ccccc2)sc2nc3c(cc12)CCCCC3	45.3%
CCNC(=O)CCCCC(=O)c1c(C)[nH]c(/C=C2\N=C(c3ccc[nH]3)C=C2OC)c1C	23.3%
Cc1cc(Nc2nc(C(=O)Nc3ccccc3)nc3ccccc23)n[nH]1	63%
CCCCCCCCCCCCCCCCC(Br)C(=O)O (centres undefined)	102%
COc1ccc(/C=C2\C(=O)N(C(=O)c3csc(NC(C)=O)n3)N=C2C)cc1	106%
COc1ccc(-c2nc3sccn3c2-c2ccnc(NCCCNS(=O)(=O)c3ccc4ccccc4c3)n2)cc1	79.5%

Structure (SMILES)	growth
CC[C@]1(O)C[C@@H]2CN(Cc3c([nH]c4ccccc34)[C@@](C(=O)OC)(c3cc4c(cc3OC)N(C)[C@H]3[C@@](O)(C(=O)OC)[C@H](OC(C)=O)[C@]5(CC)[C@@H]6C[C@@H]6CN6CC[C@]43[C@@H]65)C2)C1	34.1%
CN=S(=O)(NC(=O)c1ccc(Cl)cc1Cl)c1ccc(Br)s1 (centres undefined)	105%
Cc1ccc(S(=O)(=O)NCCCNc2nccc(-c3c(-c4ccccc4)nc4sccn34)n2)cc1	48.1%
COc1cc(OC)c(C(=O)/C=C/c2cccc(C#N)c2)c(OC)c1	15.6%
COc1ccc(C2CC(c3cccs3)=NN2c2ccc(S(=O)(=O)NC(=O)Nc3ccc(C)cc3)cc2)cc1 (centres undefined)	111%
O=S(=O)(NCCNc1nccc(-c2c(-c3ccccc3)nc3sccn23)n1)c1ccc(O)cc1	40.3%
CNC(=O)Cc1nc(-c2cccc(NS(=O)(=O)c3c(F)cccc3F)c2F)c(-c2ccnc(Nc3ccccc3)n2)s1	40.5%
O=c1[nH]c2ccccc2cc1-c1nnc(Cc2ccccc2)o1	74%
CCCCCCC[C@@H](O)CC(=O)N[C@H](CCCCN)C(=O)N[C@H](Cc1c[nH]c2ccccc12)C(=O)NC(CCCCN)C(=O)N[C@H](CC(C)C)C(=O)N[C@H](Cc1ccccc1)C(=O)N[C@H](CCCCN)C(=O)N[C@H](CCCCN)C(=O)N[C@H](CC(C)C)C(=O)N1CCCC1C(=O)N[C@H](CCCCN)C(=O)N[C@H](Cc1ccccc1)C(=O)N[C@H](CC(C)C)C(=O)N[C@H](Cc1c[nH]cn1)C(=O)N[C@H](CC(C)C)C(=O)N[C@H](C)C(=O)N[C@H](CCCCN)C(=O)N[C@H](CCCCN)C(=O)N[C@H](Cc1ccccc1)C(=O)O (some centres undefined)	-40.7% (active)
Oc1ccc(Cl)cc1-c1cc(-c2ccc(Cl)cc2)n[nH]1	61.5%
CN1C(=O)[C@H]2c3c1cccc3[C@@]13NC(=O)O[C@H]1[C@H](CCC3(C)C)C2(C)C	93.3%
Cc1cccc(-n2c(C)nc3ccc(NC(=O)NCCCl)cc3c2=O)c1	107%
COc1c(NC[C@H]2OC(O)[C@H](O)[C@@H](O)[C@@H]2O)c(=O)c1=O (some centres undefined)	101%
COc1ccc(-c2nnc(COc3ccc(NS(=O)(=O)c4ccc(OC)cc4)cc3F)o2)cc1	89.8%
CCCOC(=O)C1(O)CCCC1	102%
Nc1c(C(=O)Nc2ccccc2)sc2nc3c(cc12)CN(Cc1ccccc1)CC3	70.3%
COc1cc(OC)cc(-c2n[nH]nc2-c2ccc3c(c2)OCO3)c1	49.1%
Cc1ccc(Oc2nc3ccccc3cc2-c2nnc(Cn3c(COc4ccccc4)nc4ccccc43)o2)cc1	29.4%
COc1cc(C(=O)/C=C/c2cc(C(=O)c3cc(OC)c(OC)c(OC)c3)ccc2OC)ccc1N	18.8%

Source: PubChem BioAssay (NCI)
